Values joined by “and” are separate entries in the source; they are usually repeats but may differ in a detail not shown here. Equal entries are not always repeated. Inconclusive results are not listed. Active and inactive are the calls of the source. Unless noted, the rule behind the calls is not given here.
Columns and labels:
[1] = qHTS Assay for Identifying Gametocytocidal Compounds (AID 743244; active = well fitted curve in the direction sought with a large enough effect; an effect the other way counts as inactive or inconclusive;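 note: % is set by controls: 0 for no effect and ±100 for the full control effect; actives lower the fluorescent signal which means gametocytes are killed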); settings: P. falciparum 3D7 stage III-V gametocytes, alamarBlue, 72 h; max response: stronger effect = lower value
Outline: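 Fluorescence at Ex 525/Em 598 nm, recorded 24 h after alamarBlue addition, reports residual metabolic activity of 3D7 gametocytes (stages III–V) following 72 h compound exposure at 37 °C, 5% CO2.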

[2] = qHTS profiling of the MIPE4 collection as inhibitors of Plasmodium falciparum (3D7) proliferation (AID 743344);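 note: scaled between DMSO vehicle wells and 0.29 µM artemisinin as full inhibition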; settings: P. falciparum 3D7 in erythrocytes, SYBR Green DNA fluorescence, 72 h; at 28.5 µM (top of the series) unless noted
Outline: (§1)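 Parasite DNA was quantified by SYBR Green I fluorescence (ex 485, em 535 nm) after overnight lysis in saponin/Triton buffer at room temperature. Cultures at 0.3% parasitemia and 2.5% hematocrit were first exposed to compound for 72 h at 37 C; signals were normalised to artemisinin (0.29 uM) and vehicle wells.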

[3] = qHTS profiling of the MIPE4 collection as inhibitors of Plasmodium falciparum (DD2) proliferation (AID 743345); settings: P. falciparum Dd2 in erythrocytes, SYBR Green DNA, 72 h; at 28.5 µM (top of the series) unless noted
Outline: as §1

[4] = qHTS profiling of the MIPE4 collection as inhibitors of Plasmodium falciparum (DD2) proliferation (Rep 2) (AID 743346); settings: P. falciparum Dd2 in erythrocytes, SYBR Green DNA, 72 h; at 28.5 µM (top of the series) unless noted
Outline: as §1

[5] = qHTS profiling of the MIPE4 collection as inhibitors of Plasmodium falciparum (HB3) proliferation (AID 743347);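 note: plate controls were DMSO vehicle wells for no effect and artemisinin wells for full effect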; settings: P. falciparum HB3 in erythrocytes, SYBR Green DNA, 72 h; at 28.5 µM (top of the series) unless noted
Outline: as §1

[6] = High-throughput drug toxicity screening in the BPDCN cell line Gen2.2 (AID 1224824); settings: Gen2.2 BPDCN cells; at 45.8 µM (top of the series) unless noted;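 note: cells exposed to compounds for 48 h before reading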
Outline: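 Seed 500 exponentially growing Gen2.2 cells/well; add compounds by pin tool; incubate 48 h, 37 °C, 5% CO2; add CellTiter-Glo, 15 min RT; read luminescence. % activity vs DMSO (100%) and bortezomib (0%).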

[7] = qHTS for compounds that reverse cellular toxicity of Amyloid beta (A-beta) peptide in yeast: LOPAC Validation Assay (AID 720559; active = well fitted curve in the direction sought with a large enough effect; an effect the other way counts as inactive or inconclusive;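 note: plate controls were DMSO for no effect and equimolar ferric chloride plus clioquinol rescue for full effect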)
Outline: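 Medium dispensed, compounds pinned, A-beta yeast suspension added; plates held at 30 C for 48 hr; absorbance measured at 600 nm to gauge growth; values scaled between DMSO and FeCl3/clioquinol (equimolar) controls.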

[8] = qHTS for Activators of Parkin Expression: LOPAC Validation Assay (NLuc Reporter) (AID 720572; active = well fitted curve in the direction sought with a large enough effect; an effect the other way counts as inactive or inconclusive)
Outline: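 NLuc signal, read 10 min after reagent and following a prior FLuc read, is normalized to DMSO (0) and positive controls (100%). Cells: neuronal Parkin-promoter coincidence reporter line; compounds tested 7-point, 24 h, 37 C, 5% CO2.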

[9] = target: T1, Hexokinase-4 (Homo sapiens) + Glucokinase regulatory protein (Homo sapiens) (UniProt P35557+Q14397); assay: qHTS assay for inhibitors of recombinant human GCK-GKRP interaction: Diaphorase-coupled assay (AID 743205; active = well fitted curve in the direction sought with a large enough effect; an effect the other way counts as inactive or inconclusive)
T1 sequence (P35557 whole entry, looked up): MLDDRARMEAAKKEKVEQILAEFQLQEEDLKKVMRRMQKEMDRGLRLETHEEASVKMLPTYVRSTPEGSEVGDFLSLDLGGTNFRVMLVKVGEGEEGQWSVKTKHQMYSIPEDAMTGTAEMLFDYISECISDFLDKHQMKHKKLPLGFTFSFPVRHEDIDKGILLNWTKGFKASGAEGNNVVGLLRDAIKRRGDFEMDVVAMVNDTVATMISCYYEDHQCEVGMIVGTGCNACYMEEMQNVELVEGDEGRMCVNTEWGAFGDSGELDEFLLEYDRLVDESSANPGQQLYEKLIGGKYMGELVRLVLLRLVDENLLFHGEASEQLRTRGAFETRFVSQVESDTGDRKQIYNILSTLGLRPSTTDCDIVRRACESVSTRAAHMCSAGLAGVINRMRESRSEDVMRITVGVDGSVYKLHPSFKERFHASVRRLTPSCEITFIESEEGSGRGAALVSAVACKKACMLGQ
T1 sequence (Q14397 whole entry, looked up): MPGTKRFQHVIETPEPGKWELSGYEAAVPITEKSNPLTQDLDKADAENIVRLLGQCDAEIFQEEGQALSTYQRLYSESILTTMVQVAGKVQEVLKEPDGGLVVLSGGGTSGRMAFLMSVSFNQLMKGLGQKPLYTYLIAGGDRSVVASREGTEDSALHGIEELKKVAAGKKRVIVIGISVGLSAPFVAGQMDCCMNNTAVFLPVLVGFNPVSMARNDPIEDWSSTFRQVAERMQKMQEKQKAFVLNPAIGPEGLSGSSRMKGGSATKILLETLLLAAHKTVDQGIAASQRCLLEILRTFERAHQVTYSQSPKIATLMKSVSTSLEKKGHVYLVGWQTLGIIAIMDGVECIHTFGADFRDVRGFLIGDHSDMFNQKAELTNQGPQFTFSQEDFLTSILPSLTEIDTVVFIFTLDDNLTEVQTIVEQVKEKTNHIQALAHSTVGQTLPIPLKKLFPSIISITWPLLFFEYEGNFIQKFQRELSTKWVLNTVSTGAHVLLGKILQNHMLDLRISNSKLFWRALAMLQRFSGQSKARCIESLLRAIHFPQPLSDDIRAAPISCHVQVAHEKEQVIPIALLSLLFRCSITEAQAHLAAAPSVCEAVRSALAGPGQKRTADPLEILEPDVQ
Outline: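 25 mM Hepes pH 7.6, 5 mM glucose, 0.4 mM ATP, 4 U/ml G6PDH; 10 nM each GST-GCK/FLAG-GKRP. Kinetic fluorescence read, 1/min × 30 min. Normalized: DMSO ± enzyme = max/min.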

[10] = target: T1, Hexokinase-4 (Homo sapiens) + Glucokinase regulatory protein (Homo sapiens); assay: qHTS assay for inhibitors of recombinant human GCK-GKRP interaction: ADP-Glo assay (AID 743206; active = well fitted curve in the direction sought with a large enough effect; an effect the other way counts as inactive or inconclusive;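 note: plate controls were DMSO plus enzyme for no effect and no enzyme for full effect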)
Outline: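 Pin-transferred compounds meet a 15 nM GST-GCK/15 nM FLAG-GKRP/2 uM S6P mix (dispense concentrations). ATP is then added to 0.4 mM final with 5 mM glucose, and the reaction runs 60 min at room temperature. ADP is quantified luminescently.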

[11] = target: T1, Hexokinase-4 (Homo sapiens) + Glucokinase regulatory protein (Homo sapiens); assay: qHTS assay for inhibitors of recombinant human GCK-GKRP interaction: HTRF assay (AID 743207; active = well fitted curve in the direction sought with a large enough effect; an effect the other way counts as inactive or inconclusive;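 note: 0% = DMSO with GCK present and -100% = DMSO wells lacking GCK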)
Outline: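 5 nM GST-GCK + 5 nM FLAG-GKRP + 2 uM S6P, pH 7.1 buffer (25 mM Hepes, 2 mM MgCl2, 25 mM KCl, 1 mM DTT, Tween/BSA); pin-transferred cpd; anti-FLAG XL665/anti-GST K; 60 min RT; HTRF.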

SMILES	max response [1]	parasite growth, % of DMSO control [2] [%]	parasite growth remaining, % of DMSO control (lower = more inhibition) [3] [%]	parasite growth, % of control (lower = inhibition) [4] [%]	growth, % of control [5] [%]	cell viability, % of control (lower = more cytotoxic) [6] [%]	outcome [7]	outcome [8]	outcome [9]	outcome [10]	outcome [11]
CC[C@]1(O)C[C@H]2CN(CCc3c([nH]c4ccccc34)[C@@](C(=O)OC)(c3cc4c(cc3OC)N(C=O)[C@H]3[C@@](O)(C(=O)OC)[C@H](OC(C)=O)[C@]5(CC)C=CCN6CC[C@]43[C@@H]65)C2)C1	24.7% (inactive)	19.3	18	19.1	5.89	10.7					
OC(CN1CCN(c2cccc(Cl)c2)CC1)C(c1ccccc1)c1ccccc1 (stereo not drawn)	26.8% (inactive)	42.2	90.9	66	47	319	inactive	inactive	inactive	inactive	inactive
Cc1cc2c(s1)Nc1ccccc1N=C2N1CCN(C)CC1	2.02% (inactive)					199					
CC(C)(S)[C@@H](N)C(=O)O	21.3% (inactive)	106	127	76.1	95.7	117					
COC(=O)C1=C(C)NC(C)=C(C(=O)OC(C)C)C1c1cccc2nonc12 (stereo not drawn)	3.5% (inactive)	51.5	96.4	120	99.6	131					
Cc1cc(=O)oc2cc(O)ccc12	14.2% (inactive)	85.5	101	107	105	183					
O=C(NC(Cc1cc(=O)[nH]c2ccccc12)C(=O)O)c1ccc(Cl)cc1 (stereo not drawn)	22.1% (inactive)	88.9	96.8	89.9	75.3	149					
CN(c1nccc(=O)[nH]1)C1CCN(c2nc3ccccc3n2Cc2ccc(F)cc2)CC1	6.96% (inactive)	23.2	81.9	23.1	17.5	107					
O=c1oc2cc(O)ccc2s1	-6.04% (inactive)	85.1	123	54.9	99.9	68.5					
O=C1CCc2ccc(OCCCCN3CCN(c4cccc(Cl)c4Cl)CC3)cc2N1	0.257% (inactive)	29.7	65.1	53.7	62.9	498					
Cc1nc(-c2ccc(OCC(C)C)c(C#N)c2)sc1C(=O)O	55.3% (inactive)	64.2	91.7	43.1	62	41.7					
CC(C)c1nc(CN(C)C(=O)N[C@H](C(=O)N[C@@H](Cc2ccccc2)C[C@H](O)[C@H](Cc2ccccc2)NC(=O)OCc2cncs2)C(C)C)cs1	-4.83% (inactive)	20.4	66.3	41.9	15.5	28.1					
Cc1cc2cc3c(C)cc(=O)oc3c(C)c2o1	13.8% (inactive)	93	95.8	91.1	76.7	16.3					
Oc1ccc(OCc2ccccc2)cc1	3.93% (inactive)	89.5	123	83.5	89.5	226					
Cc1ncc([N+](=O)[O-])n1CC(C)O (stereo not drawn)	9.98% (inactive)	94.7	95.7	94.8	99.2	120					
CC(C)c1ccc2oc3nc(N)c(C(=O)O)cc3c(=O)c2c1	20.5% (inactive)	54.7	91.1	71.7	74	98.6					
O=C(O)c1cn(-c2ccc(F)cc2)c2cc(N3CCNCC3)c(F)cc2c1=O	2.27% (inactive)	92.9	67.2	50.7	208	47.7					
CCCCc1ccc2nc(NC(=O)OC)[nH]c2c1	5.64% (inactive)	49.5	85.9	56.6	27.6	47.1					
CCCCCCCCCCCCCCCCCCCCCCO	23% (inactive)	94.9	124	137	105	148					
O=C(O)CCNC(=O)c1ccc(N=Nc2ccc(O)c(C(=O)O)c2)cc1	7.5% (inactive)	57.4	108	88.5	73.4	171					
CN(C)c1ccc(O)c2c1C[C@H]1C[C@H]3[C@H](N(C)C)C(=O)C(C(N)=O)=C(O)[C@@]3(O)C(=O)C1=C2O	-5.16% (inactive) and -5.04% (inactive)	6.29	9.85	6.85	6.27	77.4					
COC(=O)N[C@H](C(=O)N[C@@H](Cc1ccccc1)[C@@H](O)CN(Cc1ccc(-c2ccccn2)cc1)NC(=O)[C@@H](NC(=O)OC)C(C)(C)C)C(C)(C)C	-11.7% (inactive)	7.5	18.2	34.6	9.81	159					
